Only some compounds are listed: those with a hit (about 6.2% of all), similar ones and a draw of the others.
RORg inh = ROR gamma (mouse) transcription inhibition | P51450 | Drosophila S2 Gal4-RORgamma UAS-luciferase reporter, 20 h | Potency, µM (series often up to 53.6 µM), inactives show at the highest dose activity change, negative = inhibition, actives largely listed as inhibitors | hit rate 5.4% among 310,000 | AID 2551; note: nearly all actives have a fitted effect of over 60% in size
Target sequence (P51450 whole entry, looked up, the tested form may be a part): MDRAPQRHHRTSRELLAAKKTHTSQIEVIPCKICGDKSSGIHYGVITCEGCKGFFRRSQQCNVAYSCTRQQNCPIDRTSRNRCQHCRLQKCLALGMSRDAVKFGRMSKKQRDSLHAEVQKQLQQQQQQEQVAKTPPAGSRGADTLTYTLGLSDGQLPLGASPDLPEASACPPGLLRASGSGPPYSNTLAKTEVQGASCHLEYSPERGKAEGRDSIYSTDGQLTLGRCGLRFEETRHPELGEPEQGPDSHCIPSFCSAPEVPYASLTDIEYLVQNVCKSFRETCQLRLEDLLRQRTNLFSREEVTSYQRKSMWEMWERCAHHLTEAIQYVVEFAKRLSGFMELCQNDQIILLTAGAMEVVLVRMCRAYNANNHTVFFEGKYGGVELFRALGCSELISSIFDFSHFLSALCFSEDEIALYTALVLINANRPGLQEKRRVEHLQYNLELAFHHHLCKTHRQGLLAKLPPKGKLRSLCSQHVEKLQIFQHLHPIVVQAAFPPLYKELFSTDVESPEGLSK
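Compounds are pin-transferred onto Drosophila Schneider cells expressing a copper-inducible Gal4–ROR gamma transactivation domain fusion. After 1 hr, copper sulfate is added to 700 uM final; luciferase is read 20 hr later.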
Luc counter = Kinase-Glo luciferase inhibition (counter-screen); Q27757; Kinase-Glo luciferase, ATP luminescence, 8 min; Potency, µM (series often up to 38.3 µM), without a hit: at the top dose activity change, negative = inhibition, usual class: inhibitors; hit rate 0.28% among 200,000; note: nearly all actives have a fitted effect of over 60% in size
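Light output from Kinase-Glo luciferase with luciferin and 10 uM ATP in 50 mM imidazole pH 7.2, KCl, MgCl2, Tween 20, BSA; compound pin-delivered, 8-min ambient incubation, then luminescence read.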
VP16 counter = Gal4-VP16 reporter inhibition counter-screen. Drosophila S2 Gal4-VP16 UAS-luciferase, luminescence, 20 h. Potency, µM (series often up to 53.6 µM), for the others: at the top dose activity, negative = inhibition, actives largely listed as inhibitors. hit rate 3.5% among 310,000;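 note: Gal4-VP16 expression switched on by copper sulfate through the metallothionein promoter; nearly all actives have a fitted effect of over 50% in size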
* hit, by the source's call; u = inconclusive; x = not tested or not shown; [ ] = dose if it differs, or a comment. Calls come from the whole dose curve; as a rule, active = well fitted curve in the direction sought with a large enough effect; inconclusive = small, poorly fitted or top-dose-only effect, or another doubt; inactive = no such curve, though single readings can be large; an effect the other way counts as inactive or inconclusive. % is set by controls: 0 for no effect and ±100 for the full control effect; potency is the fitted concentration of half-maximal effect.

SMILES	RORg inh	Luc counter	VP16 counter
COc1cccc(C(=O)Nc2nnc(C(C)C)s2)c1	8.9µM*	-6%	u
CCOC(=O)C(=NCC1CCCO1)NNc1ccccc1Cl (stereo unspecified)	16%	x	8%
O=C(O)c1ccccn1	-2%[10 µM]	x	-2%
O=C(CSc1nc2c([nH]c3ccccc32)c(=O)n1-c1ccc(F)cc1)NCc1ccco1	-31%	11%	u
COc1ccc(/C=N/NC(=O)c2cc(-c3ccccc3)nc3ccccc23)c(C(=O)O)c1OC	-13%	x	-2%
O=C(Nc1nnc(SCc2ccc(Cl)cc2)s1)c1cnccn1	13µM*	-3%	14µM*
COc1ccc2nc(Nc3ccccc3)sc2c1	u	-11%	-11%
CCN(CC)S(=O)(=O)c1cccc(C(=O)N/N=C/c2ccc([N+](=O)[O-])o2)c1	10µM*	1%	u
CSc1ccc(C(=O)C2CCCN(Cc3cccc4nccnc34)C2)cc1 (stereo unspecified)	-23%	x	-4%
CCN(CC)S(=O)(=O)c1cccc(NC(=O)CN(C)Cc2cccc(OC)c2)c1	2%	x	-8%
O=C(Cc1cccs1)N/N=C/c1ccccc1	23%	x	-7%
O=C(O)c1ccc(S(=O)(=O)N(Cl)Cl)cc1	0%	-2%	4%
CCOc1ccc(C(=O)NC(=S)Nc2ccc(NC(=O)CC)cc2)cc1[N+](=O)[O-]	-32%	-2%	-7%
CCCOc1ccccc1NC(=O)/C=C/C(N)=O	4µM*	15%	4.5µM*
Cc1ccc(NC(=S)N/N=C2\CC(C)(C)Oc3ccc(O)cc32)cc1	5.6µM*	2%	5µM*
CCCC(Oc1ccc(Br)cc1)c1nc2c3cc(OC)c(OC)cc3nc(=S)n2[nH]1 (stereo unspecified)	1.3µM*	x	3.5µM*
O=C(CCCN1C(=O)/C(=C/c2ccccc2)SC1=S)Nc1ccc(C(=O)O)c(O)c1	u	x	-29%
OCCCc1nc2ccccc2n1CCc1ccccc1	-12%	0%	-3%
CC(=O)c1c(N2CCCC2)[nH]c(-c2ccccc2)nc1=S	5.6µM*	-2%	7.9µM*
S=C(Nc1cc(Cl)ccc1Oc1ccccc1)N1CCN(c2ccccn2)CC1	11µM*	x	u
Nc1ccc(C(=O)N/N=C/c2cn(Cc3ccccc3)c3ccccc23)cc1	11µM*	x	u
CC(C)(C)C(=O)Nc1cccc(-c2cc(-c3c(Cl)cccc3Cl)no2)c1	-3%	x	7%
CCOC(=O)CCN1C(=O)[C@H]2[C@H]3[C@H](O)[C@H](O)C/C(=N/OC[C@@H](O)COCc4ccco4)[C@@H]3CC[C@@H]2C1=O	1%[10 µM]	x	-2%[10 µM]
CCOC(=O)N1CCN(C(=O)NC23CC4CC(CC(C4)C2)C3)CC1	-9%	4%	-3%
CCOc1cc(NC(=S)Nc2cccc(OC)c2)c(OCC)cc1NC(=O)C1CC1	7.1µM*	-3%	u
SMILES	RORg inh	Luc counter	VP16 counter
CCCCOc1ccccc1C1NC(=O)NC(C)=C1C(=O)OCCOC (stereo unspecified)	x	-3%	x
COc1cccc(-c2ccc(NC(=O)C3CCCN(Cc4cnn(C(C)C)c4)C3)cc2)c1 (stereo unspecified)	-32%	x	-21%
COc1cc(/C=C(\C#N)C(N)=O)cc(CSc2nc3ccccc3s2)c1O	5.6µM*	-2%	14µM*
Cc1ccc(C(=O)Nc2ccc(N3CCN(C)CC3)cc2)c(Cl)c1	-4%	x	2%
CCCCC(C)n1[nH]c(=O)c2c(C)cc(C)nc21 (stereo unspecified)	13%	x	-3%
Cc1ccccc1C(=O)Nc1nc2n(n1)C(c1ccccc1)CC(=O)N2 (stereo unspecified)	-18%	-3%	9%
Cc1csc2ncnc(NC3CCN(Cc4ccccc4)CC3)c12	2.5µM*	x	2.8µM*
CCOC(=O)c1ccc(NC(=O)CSc2nnc(CNC(=O)c3ccco3)o2)cc1	9%	x	-2%
CCOc1ccccc1NC(=S)N1CCN(c2ccccc2F)CC1	u	x	14µM*
CCCc1cc(-c2n[nH]c(=S)n2CC)cs1	7.1µM*	2%	11µM*
O=C(Nc1ccccc1)NC1CCCCC1	23%	-4%	17%
S=c1[nH]nc(-c2ccco2)n1-c1ccc(Cl)cc1	8.9µM*	-7%	-29%
Cc1nc(N2CCCCC2)nc(N2CCCCC2)c1C=O	-2%	-11%	-1%
C/C(CC(=O)Nc1cc(Cl)ccc1Cl)=N\NC(=O)COc1cccc(C)c1	-44%	x	-10%
Nc1c(S(=O)(=O)O)cc(Nc2cccc(S(N)(=O)=O)c2)c2c1C(=O)c1ccccc1C2=O	x	-7%[7.66 µM]	x
O=C(NNC(=S)NCc1ccc(Cl)cc1)c1ccc(Br)o1	10%	3%	-3%
O=C(OCCOc1ccc(Br)cc1)c1ccc(Cl)nc1	14%	4%	5%
Cn1c(C[C@@H](O)c2nc3ccccc3n2C)nc2ccccc21	x	1%[7.66 µM]	x
O=C(NC(=S)Nc1ccccc1N1CCCC1)c1cccs1	4.5µM*	x	16µM*
NC1=NN=C(N2N=C(c3ccc(Br)cc3)CC2(O)C(F)(F)F)n2ncnc2C1 (stereo unspecified)	u	5%	18µM*
Cc1ccc(/C=N\NC(=O)c2cc([N+](=O)[O-])cc([N+](=O)[O-])c2)o1	2.5µM*	-1%	u
COc1ccc(-c2cc(N)n(S(=O)(=O)c3c(F)c(F)c(F)c(F)c3F)n2)cc1OC	u	-4%	7.1µM*
CCOc1ccc2nc(N3C(=O)CNC3=S)sc2c1	1µM*	x	2.8µM*
CCCC(=O)Nc1ccc(-c2nc3ncccc3o2)cc1	u	x	0%
O=C(COC(=O)/C=C/c1ccc(Br)o1)Nc1ccccc1F	-1%	-3%	-3%
SMILES	RORg inh	Luc counter	VP16 counter
CCOc1ccccc1N1CCN(C(=O)CCCc2nc3ccccc3s2)CC1	u	1%	20%
NS(=O)(=O)c1ccc(NC(=S)Nc2ccc(F)c(F)c2)cc1	-20%	-1%	5%
CC(Oc1ccccc1)C(=O)Nc1cccc(NC(=O)c2ccco2)c1 (stereo unspecified)	33%	x	4%
CC(C)CN1C2CCCC1CC(NC(=S)NCc1ccco1)C2 (stereo unspecified)	-2%	1%	-5%[10 µM]
COC(=O)N/N=C/c1ccccc1Cl	8%	-3%	16%
Cc1ccc(Cn2c(/C=C/c3ccco3)nc3ccccc32)cc1	11µM*	-27%	u
O=C(CSc1nnc(-c2ccccc2)c(-c2ccccc2)n1)NCc1ccco1	-26%	3%	1%
COc1ccc(/C=N/Nc2nc3ccccc3[nH]2)cc1OC	-29%	-6%	1%
Cc1ccc(S(=O)(=O)Nc2cc(=O)[nH]c3c2CCC3)cc1	25%	-1%[7.66 µM]	4%
CN(C)c1ccc(-c2nc(NCc3cccnc3)c3ccccc3n2)cc1	u	-14%	14µM*
COCC(=O)Nc1nc2n(n1)C(c1ccc(Cl)cc1)CC(c1ccc(OC)cc1)N2 (stereo unspecified)	-18%	-5%	2%
CCCc1cc(=O)n(-c2nc3ccccc3s2)[nH]1	u	x	0%
CCOc1ccnc2c1c(=O)n(Cc1cc(OC)cc(OC)c1)c(=O)n2C	-27%	x	-3%
NC1C(O)OC(CO)[C@@H](O)[C@@H]1O[C@H]1O[C@@H](C(=O)O)C(O)C(O)C1O (stereo partly specified)	5%	2%	-8%
CCOC(=O)c1sc(NC(C)=O)cc1C	3%	0%	13%

Screens from PubChem.
